# This is one part of the list. Unmarked numbers belong to inactive results. Rule as the data show it: active = inhibition above about 32%; inactive = the rest.
# Tested on: Botulinum neurotoxin type A light chain protease (Clostridium botulinum A str. ATCC 3502)
# Test: inhibition of botulinum toxin A LC protease – biochemical, flow cytometry, cherry pick 1, confirmation (AID 602139)
# Settings: multiplex microsphere protease assay, at 10 µM, hits give high values
row,SMILES,inhibition [%]
1,Cc1ccc(-c2nc(-c3cccnc3)sc2CC(=O)Nc2ccc(C)c(Cl)c2)cc1,7.8
2,COc1ccc(C(=O)Nc2nc(-c3ccc(OC)cc3)c(-c3ccc([N+](=O)[O-])cc3)s2)cc1,15.9
3,COc1ccccc1CNC(=O)C1Cc2ccccc2C(=O)O1 (stereo unspecified),-0.4
4,COc1cc2cc(CN(CCN3CCCC3)C(=O)Nc3ccccc3Cl)c(=O)[nH]c2cc1OC,-2.7
5,CC1CCN(C(=O)c2ccc(S(=O)(=O)Cc3cc(F)ccc3F)c([N+](=O)[O-])c2)CC1,0.4
6,COCCn1nnnc1C(c1cc2ccc(OC)cc2[nH]c1=O)N1CCc2ccccc2C1 (stereo unspecified),1.1
7,CCOc1nnc(C)c2c(C)n(-c3cccc(Cl)c3)nc12,-6.5
8,Cc1c(NC(=O)c2cccnc2)c(=O)n(-c2ccccc2)n1C,0.8
9,O=S(=O)(NC1CCCCC1N1CCC(O)CC1)c1ccc(Cl)cc1 (stereo unspecified),-1
10,O=C(Nc1nnc(CCc2ccccc2)s1)C1CCCO1 (stereo unspecified),-0.5
11,Cc1onc(-c2ccccc2Cl)c1C(=O)NCCn1ccc2ccccc21,2.7
12,CCOCCn1c(-c2ccccc2)nc2ccccc21,-0.1
13,COC(=O)CN(c1nc(C)c(Cl)c(OC)n1)S(=O)(=O)c1ccc(C)cc1,1.8
14,OC(c1ccc(Cl)cc1)C(CN1CCOCC1)c1ccccc1 (stereo unspecified),2.5
15,CCOCC(=O)NCc1ccc2c(c1)cc(C)n2C,1.8
16,CCOc1ccc(NC(=O)CC(Cc2ccc(Cl)cc2)C(=O)O)cc1 (stereo unspecified),-0.4
17,Cc1cccc2cc3c(N)c(C(=O)N4CCCc5ccccc54)sc3nc12,16.3
18,Brc1ccc2ncnc(NCc3cccnc3)c2c1,-2.2
19,CC(=O)Nc1ccc(Oc2ccc3c(c2)C(=O)NC3=O)cc1,0.3
20,O=C(CN1CCCCCC1)Nc1c(Cl)cc(Cl)cc1Cl,0
21,COc1ccccc1C1CCN(C(=S)Nc2ccc(Br)cc2)CC1,0.8
